Measured values from PubChem BioAssay AID504334 (NMMLSC, 2011).
Several values for one entry are separate records, joined by “and”; a condition that tells them apart may be missing. Identical values can stand only once. Activity calls are given as the source filed them.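 The calls were made as follows: active = response relative to DMSO over 150%; inconclusive = yeast strain with under 70 recorded events; inactive = the rest.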

Test: yeast AGP1-GFP fluorescence change, single-dose confirmation – cell-based, flow cytometry, S. cerevisiae, cherry pick set 3 (AID 504334);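 also: median GFP fluorescence per well by flow cytometry over the all cells gate; ratio of sample to mean DMSO control signal so DMSO = 100% not 0%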
Conditions: S. cerevisiae AGP1-GFP strain, 3 h, at 10 µM, active compounds read high

Row | Structure (SMILES) | percent response vs DMSO
1 | Cn1c(NCCO)nc2c(c1=O)C1(CCCCC1)Cc1ccccc1-2 | 104% (inactive)
2 | COc1ccccc1-c1cc(C(F)(F)F)nc(S(C)(=O)=O)n1 | 130% (inactive)
3 | Cc1ccc(C(=O)Nc2nc(-c3ccccn3)cs2)o1 | 102% (inactive)
4 | Oc1ccc(F)c2cccnc12 | 102% (inactive)
5 | CN(C)CCCNc1cc(O)c2ncccc2c1 | 105% (inactive)
6 | O=C(N/N=C/c1ccccc1F)c1cccc2ccccc12 | 101% (inactive)
7 | O=C(O)c1ccc2cccc(O)c2n1 | 103% (inactive)
8 | COc1ccc(NC(=O)ON=C2c3ccccc3-c3ccccc32)cc1 | 98.1% (inactive)
9 | COc1cccc2c(Cl)c(CCCl)c(C)nc12 | 99.8% (inactive)
10 | CC1=CN2C(=N)/C(=C/c3ccco3)C(=O)N=C2S1 | 97.1% (inactive)
11 | Cc1ccc(C)c(Nc2ncnc(N)c2[N+](=O)[O-])c1 | 102% (inactive)
12 | C[n+]1cccc2c(Br)ccc([O-])c21 | 100% (inactive)
13 | CCOC(=O)CS(=O)(=O)c1nc(-c2ccccc2)cc(C(F)(F)F)n1 | 122% (inactive)
14 | C/C(=N\NC(=O)c1cccc2ccccc12)c1cccnc1 | 99.4% (inactive)
15 | Cc1cc(C)c2ccc(C(=O)O)nc2c1O | 97.4% (inactive)
16 | COCC(C)NC(=O)CCS(=O)(=O)c1nc(-c2ccc(OC)cc2)cc(C(F)(F)F)n1 (stereo not drawn) | 98.4% (inactive) and 101% (inactive)
17 | Cc1ccc2c(C)ccc(O)c2n1 | 102% (inactive)
18 | O=C(O)c1ccccc1-c1ccccc1C(=O)Nc1ccc(-c2nc3cc(Cl)ccc3o2)cc1 | 103% (inactive)
